# Experimental data taken from PubChem BioAssay (NCATS).
# Inconclusive results are not listed. A number with no mark means an inactive call. The source made the active and inactive calls. Calls come from the whole dose curve; as a rule, active = well fitted cell-killing curve with a large enough effect; inconclusive = small, poorly fitted or top-dose-only effect, or effect the other way; inactive = no such curve, though single readings can be large or run the other way.
# Assay: qHTS of pediatric cancer cell lines to identify multiple opportunities for drug repurposing: Confirmatory screen for SJ-GBM2 cells (AID 1347116);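 note: 48 hour compound exposure; nearly all actives have a fitted effect of over 60% in size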
# Details: SJ-GBM2 glioblastoma cells, viability; series mostly up to 45.9 µM; activity change, negative = cytotoxic: at the top concentration
# From the text: Drug repurposing or repositioning has been offered as a strategy for drug development in oncology programs. This approach has special potential for childhood cancers and other rare or orphan diseases, where the expected return on new drug development has been a disincentive to pharmaceuticals.
# In this project we exploit the poly-pharmacology of drugs to discover new indications via phenotypic screening of a panel of 19 well-characterized cell lines derived from solid tumors seen in children and adolescents. The goal is to identify approved drugs with previously unrecognized anticancer properties that has the potential to reveal new mechanisms and biological processes involved in carcinogenesis or drug resistance. We employed a titration-based paradigm (quantitative high-throughput screening or qHTS), where all compounds were tested at multiple concentrations for their effect on cell viability. Concentration-response curves (CRCs) were derived directly from the primary screen, and both potency and efficacy values were used to identify compounds with robust bioactivity profiles. We screened the NIH Chemical Genomics Center (NCGC) Pharmaceutical Collection (NPC) and Mechanism Interrogation Plate (MIPE) small molecule collections of approved and investigational compounds against these cell lines; and measured metabolically active cells after 48 hours of compound treatment as a proxy for cell viability.
# Assay Submitter: Nathalia J. Martinez, National Center for Advancing Translational Sciences, National Institutes of Health, Rockville, MD, USA; email: natalia.martinez@nih.gov
# [1] Shen, M et al. Quantitative high-throughput phenotypic screening of pediatric cancer cell lines identifies multiple opportunities for drug repurposing. Oncotarget 2017 Dec 19;9(4):4758-4772. PMID 29435139.
# The cells were obtained from University of North Carolina (UNC), Pediatric Preclinical Testing Program (PPT), and Coriell Institute (CI).
# qHTS cell viability assay:
# Cells were assayed in growth media at a density of 500-1,000 cells/well. Five microliters of cells were dispensed into 1,536-well, white, solid-bottom, TC-treated plates (Greiner Bio One) using a multidrop dispenser and incubated at 37 degrees C, 5% CO2, under a humidified atmosphere for 5 hours. Twenty-three nanoliters of compounds and controls (neutral control DMSO or positive control bortezomib at final concentration of 2.3 µM) were subsequently transferred by Kalypsys pintool. For primary screens, the MIPE collection was tested at 11-point dilutions (final concentrations range from 0.78 nM to 46 µM) and the NPC collection at 8-point dilutions (final concentrations range from 0.59 nM to 46 µM). Compounds tested in follow-up screens were assayed at 11-point dilutions. Cells were incubated for 48 hours, followed by addition of 3 uL of CellTiter-Glo (Promega). After a 15 min incubation at room temperature, samples were analyzed for luminescence intensity using a ViewLux High-throughput CCD imager equipped with clear filters.
# Potency is the fitted concentration of half-maximal effect.
Structure (SMILES),Potency,"activity change, negative = cytotoxic",outcome
Oc1ccc(-c2nc(-c3ccc(F)cc3)c(-c3ccncc3)[nH]2)cc1,2.33 µM (active),,
CCN(CC)C(=S)SSC(=S)N(CC)CC,1.31 µM (active),,
CC(C)C[C@H](NC(=O)[C@H](Cc1ccccc1)NC(=O)c1cnccn1)B(O)O,0.0329 µM (active),,
Cc1ccc(NC(=O)c2ccc(CN3CCN(C)CC3)cc2)cc1Nc1nccc(-c2cccnc2)n1,,4.51%,
CC[C@]1(O)C[C@H]2CN(CCc3c([nH]c4ccccc34)[C@@](C(=O)OC)(c3cc4c(cc3OC)N(C=O)[C@H]3[C@@](O)(C(=O)OC)[C@H](OC(C)=O)[C@]5(CC)C=CCN6CC[C@]43[C@@H]65)C2)C1,0.185 µM (active),,
O=C(NCC1CCCCN1)c1cc(OCC(F)(F)F)ccc1OCC(F)(F)F (stereo not drawn),,,inactive
Cc1cc(C2CCCCC2)n(O)c(=O)c1,,-9.23%,
Clc1ccc(C(Cn2ccnc2)OCc2ccc(Sc3ccccc3)cc2)c(Cl)c1 (stereo not drawn),,-13.6%,
CCCOc1ccc2nc(NC(=O)OC)[nH]c2c1,1.47 µM (active),,
CCOc1cc(CC(=O)N[C@@H](CC(C)C)c2ccccc2N2CCCCC2)ccc1C(=O)O,,13.8%,
COc1cc(C(C)=O)ccc1OCCCN1CCC(c2noc3cc(F)ccc23)CC1,,-13.5%,
Nc1ccn([C@@H]2O[C@H](CO)[C@@H](O)C2O)c(=O)n1 (stereo partly drawn),,1.18%,
Clc1ccc(C(Cn2ccnc2)OCc2ccsc2Cl)c(Cl)c1 (stereo not drawn),,-28.4%,
Nc1nc(OCc2ccccc2)c2[nH]cnc2n1,,2.97%,
CN(C)c1ccc2nc3ccc(=[N+](C)C)cc-3sc2c1,1.47 µM (active),,
C[C@]12CCC(=O)C=C1CC[C@@H]1[C@H]2[C@@H](O)C[C@@]2(C)[C@H]1CC[C@]2(O)C(=O)CO,,13.3%,
Cc1c(C(=O)NN2CCCCC2)nn(-c2ccc(Cl)cc2Cl)c1-c1ccc(Cl)cc1,,-26.1%,
Cc1nc(Nc2ncc(C(=O)Nc3c(C)cccc3Cl)s2)cc(N2CCN(CCO)CC2)n1,,16.5%,
CCN(CC)CCOc1ccc(Nc2ncc3cc(-c4c(Cl)cccc4Cl)c(=O)n(C)c3n2)cc1,2.33 µM (active),,
CCCCc1ccc2nc(NC(=O)OC)[nH]c2c1,3.29 µM (active),,
Nc1ncn([C@H]2C[C@H](O)[C@@H](CO)O2)c(=O)n1,,,inactive
O=C1c2c(O)cc(O)cc2OC(c2ccc(O)c(O)c2)C1O (stereo not drawn),,5.44%,
CN(C)c1ccc(O)c2c1C[C@H]1C[C@H]3[C@H](N(C)C)C(=O)C(C(N)=O)=C(O)[C@@]3(O)C(=O)C1=C2O,,29.1%,
